# Measured values published in paper PMC4336329 (PLoS ONE, 2015).
# Screen size: about 310,000 compounds; about 14,000 (4.5%) showed an effect of 50% or more. Effects have a minus sign here. The list comes from a sample in which strong results are over-represented; it also holds similar structures and randomly drawn compounds.
# Biological target: human ether-à-go-go-related gene (hERG) potassium channel (human, UniProt Q12809)
# Assay: primary screen, population patch clamp on CHO cells stably expressing hERG; higher = less effect of the substance
# 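Also: peak tail current of the secondary pulse compared with the same well before compound.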
# Chain of human ether-à-go-go-related gene (hERG) potassium channel (Q12809 whole entry, looked up): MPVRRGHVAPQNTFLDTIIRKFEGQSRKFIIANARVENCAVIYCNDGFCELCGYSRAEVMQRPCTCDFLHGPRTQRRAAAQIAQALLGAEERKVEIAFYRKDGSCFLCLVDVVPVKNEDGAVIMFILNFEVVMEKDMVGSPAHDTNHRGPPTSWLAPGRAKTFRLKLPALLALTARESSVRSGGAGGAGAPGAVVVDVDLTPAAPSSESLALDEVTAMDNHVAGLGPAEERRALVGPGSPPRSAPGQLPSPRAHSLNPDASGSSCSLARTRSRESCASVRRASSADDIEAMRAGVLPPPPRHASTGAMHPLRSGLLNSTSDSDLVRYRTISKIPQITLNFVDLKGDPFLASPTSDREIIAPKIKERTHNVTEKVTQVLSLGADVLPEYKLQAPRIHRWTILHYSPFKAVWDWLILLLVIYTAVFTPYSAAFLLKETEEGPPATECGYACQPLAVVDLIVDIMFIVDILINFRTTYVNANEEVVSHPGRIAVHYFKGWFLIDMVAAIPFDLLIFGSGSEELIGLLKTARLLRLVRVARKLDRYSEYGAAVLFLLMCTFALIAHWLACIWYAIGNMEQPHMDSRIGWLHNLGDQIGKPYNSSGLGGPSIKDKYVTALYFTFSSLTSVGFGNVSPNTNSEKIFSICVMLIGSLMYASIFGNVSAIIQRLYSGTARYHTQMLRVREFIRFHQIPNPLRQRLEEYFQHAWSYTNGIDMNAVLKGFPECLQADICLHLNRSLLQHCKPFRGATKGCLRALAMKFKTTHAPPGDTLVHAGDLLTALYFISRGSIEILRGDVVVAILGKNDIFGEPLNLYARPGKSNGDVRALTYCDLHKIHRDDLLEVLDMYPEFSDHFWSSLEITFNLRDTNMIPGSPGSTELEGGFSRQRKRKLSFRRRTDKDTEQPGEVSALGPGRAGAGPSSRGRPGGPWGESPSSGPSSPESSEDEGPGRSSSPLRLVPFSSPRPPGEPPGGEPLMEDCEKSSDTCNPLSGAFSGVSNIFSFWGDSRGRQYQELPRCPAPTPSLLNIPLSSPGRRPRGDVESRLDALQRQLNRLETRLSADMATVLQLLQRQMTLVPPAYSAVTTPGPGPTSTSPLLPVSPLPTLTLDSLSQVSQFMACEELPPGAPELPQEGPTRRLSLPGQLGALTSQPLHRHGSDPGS
row,Compound,"hERG current change (%, negative = inhibition) at 10uM [%]"
1,CCOC(=O)c1[nH]c2ccc(F)cc2c1NC(=O)CCN1CCOCC1,3.03
2,Cc1ccc2c(CC(=O)N3CCOCC3)coc2c1,8.58
3,CCOC(=O)N1CCN(C(=O)COc2cccc3c2CCN(Cc2cccc(C)c2)C3=O)CC1,-53.6
4,Cc1cccc(C)c1NC(=O)CSc1nnc(-c2ccncc2)n1Cc1ccco1,-29.2
5,CCCN(CCC)CC(O)COc1ccccc1C(=O)Nc1ccccc1.Cl (stereo not drawn),-68.2
6,O=[N+]([O-])c1cccc(CN2CC=C(c3ccc(F)cc3)CC2)c1,-39.2
7,COc1ccc(CNc2nc(SCc3cc(=O)n4cc(Cl)ccc4n3)nc3ccccc23)cc1,-44
8,CCCNC(=O)N1CCN(c2nc(C(C)C)c3c(c2C#N)CC(C)(C)OC3)CC1,4.84
9,O=S(=O)(Cc1ccccc1)N1CCN(Cc2ccc(F)cc2Cl)CC1,4.56
10,Cc1cc2c(cc1S(=O)(=O)NCc1ccc(Cl)cc1)OCC(=O)N2,-57.9
11,CN1C(=O)C(CC(=O)Nc2ccc(F)cc2)N(CCCc2ccccc2)C1=S (stereo not drawn),0.0595
12,CN(C)C(=O)c1cn(-c2ccccc2)nc1-c1cc2ccccc2o1,-10.3
13,Cc1cccc2nc(CSc3nnc(N)s3)cn12,-9.23
14,COc1ccc(CCNC(=O)c2cc3c(=O)n4ccccc4nc3n(C3CCCCC3)c2=N)cc1OC,-76.6
15,COc1ccc(C(=O)NC2CCCCCC2)cc1S(=O)(=O)N1CCCc2ccccc21,11.3
16,CCCCCn1c(SCCC(C)C)nc2c1c(=O)[nH]c(=O)n2C,-11.9
17,CN=C(Nc1cccnc1)c1ccccc1,15.6
18,CCCN(CCC)CCCNC(=O)c1cn(-c2ccc(OC)cc2)c(=O)c2ccccc12,-48
19,CC(C)Oc1cccc(C(=O)C2CCCN(Cc3cccn3-c3cccnc3)C2)c1 (stereo not drawn),-27.7
20,O=C(c1ccc([N+](=O)[O-])cc1)N1CCN(c2ncc(Br)cn2)CC1,-32
21,CCOc1cc(/C=N/NC(=O)CN2CCOCC2)ccc1OCc1ccccc1,-9.58
22,c1cc2c3c(cccc3c1)C(N1CCOCC1)=N2,-31
23,CCOc1ccc2nc(NCCNC(=S)NCCCN(C)C)c(C#N)cc2c1,1.89

row,Compound,"hERG current change (%, negative = inhibition) at 10uM [%]"
1,COC(=O)c1sc(NC(=O)COc2cccnc2[N+](=O)[O-])c(C(=O)OC)c1C,3.81
2,COc1ccc(S(=O)(=O)N2CCN(CCOc3ccc(Br)cc3)CC2)cc1OC,-12.8
3,COc1ccccc1CNC(=O)COC(=O)Cc1cccc(F)c1,1.78
4,COc1ccc(S(=O)(=O)N2CCOCC2)cc1C(=O)N(C)Cc1ccccc1F,-37.8
5,CCc1cc(C(=O)OC)c(NC(=O)C2CC(=O)NN2Cc2ccccc2)s1 (stereo not drawn),-29.7
6,CN(Cc1ccc(F)cc1)C(=O)c1cc(COc2ccc(F)cc2F)on1,1.65
7,O=C(Nc1ccc2oc(-c3cccnc3)nc2c1)c1ccc2c(c1)OCCO2,20.2
8,O=C(C#Cc1ccccc1)c1ccco1,5.83
9,NC(=O)c1ccccc1-c1nc(-c2ccccc2)no1,-76.5
10,CN(C)c1nnnn1-c1ccc(Cl)cc1Cl,0.276
11,C/C=C/c1ccc(OCC(=O)Nc2ccc(C(N)=O)cc2)c(OC)c1,7.23
12,Cc1ccc(C)c2[nH]c(=O)c(CN(Cc3ccco3)C(=O)Nc3ccccc3)cc12,1.89
13,Fc1ccc(C(c2nnnn2Cc2ccccc2)N2CCSCC2)cc1 (stereo not drawn),-2.85
14,CN(C)CCCn1c2c(c(SCC(=O)Nc3ccc4c(c3)OCCO4)nc1=O)CCC2,-12.2
15,Cn1nnnc1SCC(=O)c1c(N)n(C)c(=O)n(C)c1=O,18.3
16,O=C(CNC(=O)c1cccc(Br)c1)N/N=C/c1ccc[nH]1,22.5
17,O=C1CNC(=O)/C1=C/c1ccc(Br)cc1,16.7
18,CC(C)[C@@H](C(=O)NCC1CCC(C(=O)O)CC1)n1nnc2ccccc2c1=O (stereo partly drawn),19.1
19,COC(=O)c1ccc(NC(=O)CCN2CCN(c3ccccc3)CC2)cc1,-28.9
20,CC(=O)NCCn1c(SCc2cc(=O)n3cc(Cl)ccc3n2)nc2ccccc2c1=O,-50.7
21,Cc1ccc(C(=O)N[C@@H](C)CN2C3=NC[C@H](C(C)C)N3C[C@H]2Cc2ccc(O)cc2)cc1Br,-77.7
22,CCN(CC)S(=O)(=O)c1ccc(N2CCOCC2)c(NC(=O)CN2C(=O)NC(C)(c3ccccc3)C2=O)c1 (stereo not drawn),-24.1
23,CC1(C)C(=O)N(CCN2CCC(C(=O)c3ccc(F)cc3)CC2)c2ccccc21.Cl,-70.5

row,Compound,"hERG current change (%, negative = inhibition) at 10uM [%]"
1,O=c1oc2c(-c3cccc(F)c3)cc(O)cc2s1,8.45
2,O=C(CN1CCN(CC(=O)Nc2ccccc2C(F)(F)F)CC1)Nc1ccccc1F,-30.2
3,CC(C)CN1CCC(=O)N([C@H](CO)Cc2ccccc2)CC1,6.64
4,O=C(c1cnc(-c2ccc(Cl)cc2)s1)c1ccc(Cl)cc1Cl,5.71
5,Cc1cc(C)nc(SCc2nc3nc(C)cc(C)n3c2Br)n1,-22.6
6,O=C(C1=C[C@@H](C2CC2)C[C@@H](OCc2ccc(CO)cc2)O1)N1CCN(Cc2ccccc2)CC1,-58.7
7,N#Cc1cccc(S(=O)(=O)Nc2c(NC3CCCCC3)c3ccccc3oc2=O)c1,-53.9
8,CCC(CC)c1nn2c(N)c(/C=C3\C=Nc4ccccc43)c(=O)nc2s1,0.567
9,O=C(CN1C(=O)NC2(CCCCCCC2)C1=O)NCc1cccs1,7.8
10,CO/N=C/C(C#N)=C/c1cc(C(=O)c2ccccc2)cn1C,18.4
11,COc1ccc2occ(C(=O)c3ccc(N=C(C)N(C)C)cc3)c2c1,-58.8
12,O=C(COc1ccc([N+](=O)[O-])cc1)NCc1ccccc1,-38.9
13,CN(c1ccc(C(=O)Nc2cccnc2)cc1)S(=O)(=O)c1ccccc1,-14.9
14,Cc1nn(Cc2ccccc2)c(C)c1C(=O)N1CCN(S(=O)(=O)/C=C/c2ccccc2)CC1,-24.8
15,Cc1cccn2c(=O)c3cc(C(=O)NCCN4CCOCC4)c(=N)n(CCc4ccccc4)c3nc12,-75
16,CCNC(=O)/C(C#N)=C/c1c(N2CCN(c3ccccc3)CC2)nc2ccccn2c1=O,-66.3
17,COc1cc(OC)c(OC)cc1CN(C)CCc1ccccn1.O=C(O)C(=O)O,-11.2
18,O=C(CN1C(=O)CSc2ccccc21)NC1CCCC1,0.766
19,CCOc1ccc(CN2CCN(Cc3cnc(N4CCOCC4)s3)CC2CCO)cc1 (stereo not drawn),-39.8
20,CCn1ccnc1CN(C)C(=O)CCc1nnc(CCC2CCCCC2)o1,-27.7
21,COc1ccccc1OCCCCN1CCC(C)CC1,-16
22,CCOC(=O)C1CCN(C(=O)c2cn(C)c(=O)c3cc(OC)c(OC)cc23)CC1,-11.3
23,Cc1ccc(OCC(=O)Nc2cnn(CCCC(=O)O)c2)c([N+](=O)[O-])c1,3.59

row,Compound,"hERG current change (%, negative = inhibition) at 10uM [%]"
1,Cc1ccc(OCCC(=O)OCC(=O)c2c(N)n(CC(C)C)c(=O)n(C)c2=O)cc1,-71.9
2,CCOC(=O)C1CCCN(CC(O)COc2ccc(OC)cc2C(C)(C)C)C1 (stereo not drawn),-61.4
3,c1ccc2nc3c(nc2c1)CCCC3,17.2
4,COc1ccc(-c2csc3ncnc(N4CCN(S(=O)(=O)c5cccc(F)c5)CC4)c23)cc1,-3.5
5,O=C(C1CCN(Cc2ccc(F)cc2)CC1)N1CCN(C/C=C/c2ccccc2)CC1.O=C(O)C(=O)O,-63.6
6,CCN(CC)CCn1c(=S)[nH]c2cc(Cl)ccc2c1=O,-63.2
7,Cc1cc(C)cc(SCc2noc(C(=O)NC(C)C)c2C(=O)O)c1,33.6
8,CCCCN(Cc1ccco1)C(=O)Cn1ncc2c(=O)oc3ccc(C)cc3c21,13.2
9,COc1ccc(-c2c[n+](CC(=O)c3cccs3)c3n2CCC3)cc1.[Br-],10.4
10,O=C(C1CCCC1)N1CCC(CC2CC(c3ccc(Cl)cc3)=NO2)(C(=O)NCC2CCCCC2)CC1 (stereo not drawn),-24.1
11,Cc1ccc2c(Cl)c(C(=O)NCC3CCCO3)sc2c1 (stereo not drawn),-12.8
12,O=C(CSc1ccc2nnc(-c3ccccn3)n2n1)Nc1cccc(F)c1,-40.6
13,COc1cc(OC)c2ccc(=O)oc2c1C(CC(=O)N1CCOCC1)c1ccc2c(c1)OCO2 (stereo not drawn),-0.731
14,N/C(=N\OC(=O)/C=C/c1ccccc1)c1ccncc1,-52.3
15,COc1ccc(N2C(=O)CC(NCc3cccc(F)c3)C2=O)cc1 (stereo not drawn),-13.3
16,COC(=O)CSc1nn(-c2ccc(F)cc2)c(=S)s1,-2.71
17,CC(=O)c1ccc(NC(=O)c2cnn3c(C(F)F)cc(C4CC4)nc23)cc1,11.1
18,Cc1cc(F)ccc1S(=O)(=O)N1CCCOC1CNC(=O)C(=O)NCc1ccc2c(c1)OCO2 (stereo not drawn),-26.9
19,COc1cc(S(=O)(=O)N2CCCCC2)ccc1NC(=O)c1ccncc1,-30.8
20,CCOc1ccccc1C(=O)NCC(=O)Nc1ncccc1C,14
21,CCC(C)(C)n1nnnc1C(c1cccnc1)N1CCCc2ccccc21 (stereo not drawn),-19.6
